Assay results taken from PubChem BioAssay AID1159580 (chemical genetic matrix, 2015).
Values joined by “and” are separate entries in the source; they are usually repeats but may differ in a detail not shown here. Equal entries are not always repeated. Screen size: about 5,500 compounds; about 2,000 (36%) were called active. Not shown: some 18% with an inconclusive outcome. Rule as the data show it: active = normalized growth mostly below about 0.91 (no sharp cut-off); inconclusive = no clear call, values can overlap the other calls; inactive = mostly above about 0.92. This is one part of the list.

Assay: chemical genetic growth profiling, strain panel (AID 1159580);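 also: tested at 20 µM; growth read once vehicle control cultures reached saturation at 30 °C; 1 = growth at the plate median or of vehicle wells; lower values mean less growth of the strain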
Settings: S. cerevisiae deletion strains, growth OD

Measured: normalized growth

O=C(O)c1cc(=O)c(O)c2c(O)c(O)ccc2c1
inactive: locus YAL013W, strain DEP1, stronger effect = lower value 1 | locus YAL021C, strain ccr4, stronger effect = lower value 1.02 | locus YAL026C, strain drs2, stronger effect = lower value 0.993 | locus YAL030W, strain snc1, stronger effect = lower value 1 | locus YBL061C, strain skt5, stronger effect = lower value 0.998 | locus YBR009C, strain hhf1, stronger effect = lower value 0.989 | locus YBR021W, strain FUR4, stronger effect = lower value 0.991 | locus YBR023C, strain chs3, stronger effect = lower value 1 | locus YBR171W, strain sec66, stronger effect = lower value 0.985 | locus YBR229C, strain ROT2, stronger effect = lower value 1.01 | locus YBR231C, strain swc5, stronger effect = lower value 0.988 | locus YBR279W, strain paf1, stronger effect = lower value 0.993 | locus YCL011C, strain gbp2, stronger effect = lower value 0.996 | locus YCL016C, strain dcc1, stronger effect = lower value 1 | locus YCL029C, strain bik1, stronger effect = lower value 1.02 | locus YCL061C, strain MRC1, stronger effect = lower value 0.993 | locus YCL069W, strain vba3, stronger effect = lower value 0.998 | locus YCR088W, strain abp1, stronger effect = lower value 0.99 | locus YDL005C, strain med2, stronger effect = lower value 0.997 | locus YDL035C, strain GPR1, stronger effect = lower value 1 | locus YDL040C, strain nat1, stronger effect = lower value 1.01 | locus YDL074C, strain BRE1, stronger effect = lower value 0.995 | locus YDL101C, strain DUN1, stronger effect = lower value 1.01 | locus YDL134C, strain PPH21, stronger effect = lower value 1 | locus YDL185W, strain tfp1, stronger effect = lower value 0.998 | locus YDL192W, strain arf1, stronger effect = lower value 1.01 | locus YDR001C, strain nth1, stronger effect = lower value 0.997 | locus YDR069C, strain doa4, stronger effect = lower value 0.974 | locus YDR101C, strain arx1, stronger effect = lower value 1.02 | locus YDR137W, strain rgp1, stronger effect = lower value 0.907 | locus YDR150W, strain NUM1, stronger effect = lower value 1 | locus YDR159W, strain sac3, stronger effect = lower value 0.969 | locus YDR162C, strain NBP2, stronger effect = lower value 0.979 | locus YDR195W, strain ref2 0.957 | locus YDR297W, strain sur2, stronger effect = lower value 0.997 | locus YDR318W, strain mcm21, stronger effect = lower value 1.05 | locus YDR334W, strain swr1, stronger effect = lower value 0.984 | locus YDR335W, strain msn5, stronger effect = lower value 0.996 | locus YDR388W, stronger effect = lower value 1.03 | locus YDR392W, strain spt3, stronger effect = lower value 0.997 | locus YDR502C, strain sam2, stronger effect = lower value 1.02 | locus YEL003W, strain gim4, stronger effect = lower value 0.999 | locus YEL037C, strain rad23, stronger effect = lower value 1 | locus YEL061C, strain CIN8 (second series), stronger effect = lower value 1 | locus YEL061C, strain CIN8, stronger effect = lower value 1 | locus YER015W, strain faa2, stronger effect = lower value 0.989 | locus YER016W, strain bim1, stronger effect = lower value 0.999 | locus YER110C, stronger effect = lower value 1.03 | locus YER111C, strain swi4, stronger effect = lower value 0.986 | locus YER155C, strain BEM2 (second series), stronger effect = lower value 1.01 | locus YER155C, strain BEM2, stronger effect = lower value 1.02 | locus YER167W, strain BCK2, stronger effect = lower value 1.03 | locus YFR010W, strain ubp6, stronger effect = lower value 0.986 | locus YGL078C, strain dbp3, stronger effect = lower value 1.01 | locus YGL086W, strain mad1, stronger effect = lower value 1.02 | locus YGL167C, strain pmr1, stronger effect = lower value 1 | locus YGL173C, strain kem1, stronger effect = lower value 1 | locus YGL227W, strain vid30, stronger effect = lower value 0.979 | locus YGL240W, strain doc1, stronger effect = lower value 0.994 | locus YGL248W, strain PDE1, stronger effect = lower value 1 | locus YGL253W, strain hxk2, stronger effect = lower value 0.999 | locus YGR078C, strain PAC10, stronger effect = lower value 0.969 | locus YGR135W, strain pre9, stronger effect = lower value 0.993 | locus YGR229C, strain SMI1, stronger effect = lower value 0.977 | locus YGR252W, strain gcn5, stronger effect = lower value 1.03 | locus YHR013C, strain ard1, stronger effect = lower value 0.975 | locus YHR027C, strain rpn1, stronger effect = lower value 0.998 | locus YHR030C, strain SLT2, stronger effect = lower value 1.01 and 0.987 | locus YHR079C, strain IRE1 (second series), stronger effect = lower value 1.02 | locus YHR079C, strain IRE1, stronger effect = lower value 0.99 | locus YHR094C, strain hxt1, stronger effect = lower value 1.02 | locus YHR129C, strain ARP1, stronger effect = lower value 1.01 | locus YHR142W, strain chs7, stronger effect = lower value 1.02 | locus YHR200W, strain rpn10, stronger effect = lower value 1.03 | locus YIL066C, strain RNR3, stronger effect = lower value 1.03 | locus YIL073C, strain SPO22, stronger effect = lower value 1.14 | locus YIL125W, strain kgd1, stronger effect = lower value 1.01 | locus YIR030C, strain dcg1, stronger effect = lower value 1.03 | locus YJL092W, strain hpr5, stronger effect = lower value 0.998 | locus YJL095W, strain BCK1 (second series), stronger effect = lower value 1 | locus YJL095W, strain BCK1, stronger effect = lower value 0.999 and 0.991 | locus YJL115W, strain asf1, stronger effect = lower value 0.99 | locus YJL129C, strain trk1, stronger effect = lower value 1.04 | locus YJL134W, strain LCB3, stronger effect = lower value 1 | locus YJL154C, strain vps35, stronger effect = lower value 1 | locus YJL164C, strain tpk1, stronger effect = lower value 0.985 | locus YJL166W, strain qcr8, stronger effect = lower value 1 | locus YJL168C, strain set2, stronger effect = lower value 1.01 | locus YJL187C, strain SWE1 (second series), stronger effect = lower value 0.994 | locus YJL187C, strain SWE1, stronger effect = lower value 0.995 | locus YJR043C, strain POL32, stronger effect = lower value 1.04 | locus YJR066W, strain TOR1, stronger effect = lower value 0.892
